Each structure is given as a SMILES string. Inconclusive results are not listed. Active and inactive are the calls of the source. The call rests on the fitted dose curve; in most records, active means well fitted curve in the direction sought with a large enough effect; inconclusive means small, poorly fitted or top-dose-only effect, or another doubt; inactive means no such curve, though single readings can be large; an effect the other way counts as inactive or inconclusive.

The target of assay [1] is ATP-dependent 6-phosphofructokinase (Trypanosoma brucei brucei) (UniProt O15648). In words: qHTS Assay to Find Inhibitors of T. brucei phosphofructokinase: hit validation (AID 492961).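 Further: luminescence reports ADP formed as PFK phosphorylates fructose-6-phosphate with ATP.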 Summed up:
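Inhibition of parasite PFK is measured as reduced ADP formation, quantified via luciferase after ATP depletion. Assay used 0.1 mM ATP, 0.5 mM F6P, 1.25 nM enzyme, 45 min incubation.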
(qHTS replaces the single test concentration by a dilution series.)

Another assay relates to CP185. Kind of assay: qHTS profiling for inhibitors of Plasmodium falciparum proliferation (AID 504749). Further: nearly all actives have a fitted effect of over 60% in size. Further: potency means the concentration at half of the fitted maximal effect. The settings on record: P. falciparum in erythrocytes, SYBR Green DNA, 72 h; series mostly up to 28.7 µM. Summed up:
(§1)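 Readout was DNA-dye fluorescence from lysed cultures, ex 485/em 535 nm. Parasitized red cells had grown 72 h with compound; data scaled between 0.29 uM artemisinin and DMSO wells and corrected using vehicle-only plates.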

For the next assay, the system named is CP203. The description is as above. The settings on record: P. falciparum in erythrocytes, SYBR Green DNA, 72 h; series mostly up to 28.7 µM. An outline of the steps:
as §1

Another assay relates to CP211. The assay is described as above. The note with it: P. falciparum in erythrocytes, SYBR Green DNA, 72 h; series mostly up to 28.7 µM. Summed up:
as §1

The next assay concerns CP237. Described as above. The note with it: P. falciparum in erythrocytes, SYBR Green DNA, 72 h; series mostly up to 28.7 µM. Summed up: as §1
The next assay relates to CP250. Described as above. The settings on record: P. falciparum in erythrocytes, SYBR Green DNA, 72 h; series mostly up to 28.7 µM. An outline of the steps: as §1
In the next assay the test system is CP252. The assay is described as above. The settings on record: P. falciparum in erythrocytes, SYBR Green DNA, 72 h; series mostly up to 28.7 µM. An outline of the steps:
as §1

The subject of the next assay is CP262. The assay is described as above. The settings on record: P. falciparum in erythrocytes, SYBR Green DNA, 72 h; series mostly up to 28.7 µM. An outline of the steps:
as §1

A further assay has as its system CP268. The description is as above. The note with it: P. falciparum in erythrocytes, SYBR Green DNA, 72 h; series mostly up to 28.7 µM. Summed up:
as §1

The test system of another assay is CP269. The assay is described as above. The note with it: P. falciparum in erythrocytes, SYBR Green DNA, 72 h; series mostly up to 28.7 µM. Summed up: as §1
The next assay relates to CP286. Described as above. The note with it: P. falciparum in erythrocytes, SYBR Green DNA, 72 h; series mostly up to 28.7 µM. An outline of the steps: as §1
The subject of the next assay is CP291. The description is as above. The settings on record: P. falciparum in erythrocytes, SYBR Green DNA, 72 h; series mostly up to 28.7 µM. Summed up: as §1
Another assay concerns CP305. The description is as above. The note with it: P. falciparum in erythrocytes, SYBR Green DNA, 72 h; series mostly up to 28.7 µM. An outline of the steps: as §1
In another assay the test system is CP315. The description is as above. The settings on record: P. falciparum in erythrocytes, SYBR Green DNA, 72 h; series mostly up to 28.7 µM. Summed up:
as §1

A further assay concerns CP329. Described as above. The note with it: P. falciparum in erythrocytes, SYBR Green DNA, 72 h; series mostly up to 28.7 µM. An outline of the steps:
as §1

The next assay has as its system Dd2. The assay is described as above. The note with it: P. falciparum in erythrocytes, SYBR Green DNA, 72 h; series mostly up to 28.7 µM. Summed up:
as §1

Another assay has as its system ICS. Described as above. The note with it: P. falciparum in erythrocytes, SYBR Green DNA, 72 h; series mostly up to 28.7 µM. Summed up: as §1
The next assay has as its system PC15. The description is as above. The note with it: P. falciparum in erythrocytes, SYBR Green DNA, 72 h; series mostly up to 28.7 µM. An outline of the steps:
as §1

A further assay concerns TAB113. Described as above. The note with it: P. falciparum in erythrocytes, SYBR Green DNA, 72 h; series mostly up to 28.7 µM. Summed up:
as §1

Another assay relates to CP297. Described as above. The note with it: P. falciparum in erythrocytes, SYBR Green DNA, 72 h; series mostly up to 28.7 µM. An outline of the steps:
as §1

Chain of ATP-dependent 6-phosphofructokinase (Trypanosoma brucei brucei) (O15648 whole entry, looked up): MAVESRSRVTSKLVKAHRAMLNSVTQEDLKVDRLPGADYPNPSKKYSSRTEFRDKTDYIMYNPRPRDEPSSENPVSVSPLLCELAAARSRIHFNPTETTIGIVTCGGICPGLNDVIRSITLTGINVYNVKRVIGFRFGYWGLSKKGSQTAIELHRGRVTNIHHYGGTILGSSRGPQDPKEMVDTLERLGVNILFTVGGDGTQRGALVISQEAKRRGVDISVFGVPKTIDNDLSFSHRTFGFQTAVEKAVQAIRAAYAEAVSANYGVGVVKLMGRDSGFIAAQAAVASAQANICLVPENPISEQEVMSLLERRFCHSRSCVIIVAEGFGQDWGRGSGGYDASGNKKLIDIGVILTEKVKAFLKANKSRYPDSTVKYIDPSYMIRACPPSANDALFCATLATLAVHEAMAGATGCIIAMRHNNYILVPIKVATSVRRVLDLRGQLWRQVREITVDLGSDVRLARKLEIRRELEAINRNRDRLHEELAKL

For `C#CCN1CC(=O)N(COC(=O)[C@@H]2[C@@H](C=C(C)C)C2(C)C)C1=O`, the call in assay [1] was inactive. For the same compound, the Potency result in the assay with CP185, with CP203, in the assay with CP211, in the assay with CP237, in the assay with CP250 and in the assay on CP252 was “inactive” each time. Further, the Potency result with CP262, in the assay on CP268, in the assay on CP269, with CP286, in the assay on CP291 and with CP305 was “inactive” each time. The Potency entry in the assay on CP315, with CP329, in the assay with Dd2, with ICS, with PC15 and with TAB113 was “inactive” in each case.

For `CC(=O)Oc1ccc2c3c1OC1[C@@H](OC(C)=O)C=C[C@H]4[C@H](C2)N(C)CC[C@]314` (some centres not stated), in assay [1], the call was inactive. In addition, the Potency entry with CP185, in the assay with CP203, in the assay with CP211, with CP237, in the assay with CP250 and in the assay on CP252 was “inactive” each time. The Potency entry in the assay on CP262, in the assay on CP268, in the assay on CP269, in the assay with CP286, with CP291 and in the assay with CP297 was “inactive” throughout. Also, the Potency entry in the assay with CP305, with CP315, in the assay on CP329, with Dd2, in the assay on ICS and in the assay on PC15 was “inactive” throughout. For the same compound, the Potency result in the assay on TAB113 is “inactive”.

Consider `CCCCCCC(=O)O[C@H]1CC[C@H]2[C@@H]3CCC4CC(=O)C=C(C)[C@]4(C)[C@H]3CC[C@]12C` (some centres not stated), for which the compound was called inactive in [1]. Besides, the Potency result in the assay with CP185, in the assay on CP203, with CP211, with CP250, with CP252 and in the assay on CP262 was “inactive” each time. Also, the Potency entry in the assay with CP268, with CP269, in the assay on CP291, in the assay on CP297, with CP305 and in the assay on CP315 was “inactive” in each case. Besides, the Potency result in the assay on CP329 and with TAB113 was “inactive” in each case. Moreover, the results for the Potency in the assay with CP286 and in the assay with ICS were 11.2 µM (active) and 10 µM (active), respectively.

As for `CC1CC[C@@]2(NC1)OC1CC3C4CC[C@@H]5CC(O)CC[C@@]5(C)C4CC[C@]3(C)C1C2C` (some centres not stated), the call in assay [1] was inactive. Besides, the Potency entry in the assay on CP185, in the assay on CP203, in the assay on CP211, with CP237, in the assay with CP250 and in the assay with CP252 was “inactive” throughout. The Potency entry in the assay with CP262, with CP268, in the assay on CP269, in the assay on CP286, in the assay with CP291 and in the assay on CP297 was “inactive” throughout. The Potency result with CP305, in the assay with CP315, in the assay with CP329, with PC15 and in the assay with TAB113 was “inactive” in each case. For the same compound, the Potency with ICS was 10 µM (active).

On to `C[C@@H](N)[C@@H](O)c1ccc(O)c(O)c1`, for which the Potency result in the assay on CP185, in the assay on CP203, in the assay on CP211, in the assay on CP237, with CP250 and in the assay on CP252 was “inactive” in each case. Moreover, the Potency entry with CP262, in the assay on CP268, in the assay with CP269, with CP286, in the assay with CP291 and in the assay on CP297 was “inactive” each time. Further, the Potency result in the assay with CP305, with CP315, in the assay with CP329, in the assay on Dd2, in the assay with ICS and with PC15 was “inactive” each time. Moreover, the Potency result with TAB113 is “inactive”.

With `CCCC(C)C1(CC)C(=O)NC(=S)NC1=O` (configuration not stated), the outcome in [1] was inactive. Besides, the Potency result with CP185, in the assay on CP203, with CP211, with CP237, with CP250 and in the assay on CP252 was “inactive” in each case. Besides, the Potency result in the assay on CP262, with CP268, in the assay on CP269, in the assay with CP286, with CP291 and in the assay with CP297 was “inactive” in each case. For the same compound, the Potency entry with CP305, in the assay on CP315, with CP329, in the assay with Dd2, with ICS and in the assay with PC15 was “inactive” throughout. For the same compound, in the assay on TAB113, the Potency entry is “inactive”.

For `C=C1CC2C(CC[C@]3(C)C(=O)CCC23)[C@]2(C)C=CC(=O)C=C12` (some centres not stated), in assay [1], the outcome was inactive. The Potency entry in the assay on CP185, in the assay with CP203, in the assay on CP211, in the assay on CP237, in the assay with CP250 and in the assay with CP252 was “inactive” each time. In addition, the Potency entry in the assay with CP262, in the assay on CP268, in the assay on CP269, with CP286, with CP291 and in the assay with CP297 was “inactive” throughout. The Potency result with CP305, in the assay on CP315, in the assay on CP329, in the assay with Dd2, in the assay on ICS and with PC15 was “inactive” throughout. Also, the Potency result with TAB113 is “inactive”.

On to `C[C@]12CCC3C(CCC4=C(Cl)C(=O)CC[C@@]43C)C1CCC2O` (some centres not stated), for which, in assay [1], the result was inactive. Further, the Potency entry with CP185, in the assay with CP203, with CP211, in the assay with CP237, in the assay on CP250 and with CP252 was “inactive” each time. Further, the Potency result with CP262, with CP268, in the assay on CP269, in the assay on CP286, in the assay on CP291 and in the assay with CP297 was “inactive” throughout. Also, the Potency entry in the assay with CP305, in the assay with CP315, in the assay with CP329, in the assay on Dd2, in the assay on ICS and in the assay with PC15 was “inactive” throughout. For the same compound, in the assay on TAB113, the Potency result was “inactive”.

Take `C#CC1(O)C=CC2C3CCC4=CC(=O)CCC4C3CCC21CC` (configuration not stated): the call in assay [1] was inactive. The Potency in the assay with CP237 was 3.55 µM (active); with CP268, 7.57 µM (active); in the assay on CP291, 15.1 µM (active); with PC15, 11.2 µM (active). The Potency result in the assay with CP252 and with Dd2 was “inactive” throughout.

As for `C[C@]12CC[C@H]3[C@@H](CC[C@@]45O[C@@H]4C(=O)C(C#N)C[C@]35C)[C@@H]1CC[C@@H]2O` (some centres not stated), the compound was classed as inactive in assay [1]. Besides, the Potency entry in the assay on CP203, in the assay with CP211, in the assay on CP237, with CP262, in the assay with CP268 and with CP269 was “inactive” throughout. The Potency result with CP286, with CP291, in the assay with CP297, with CP305, with CP315 and in the assay with CP329 was “inactive” each time. Further, the Potency result in the assay on Dd2 and with PC15 was “inactive” each time.

For the compound `C=CC[C@]1(O)CCC2C3CCC4=CCCCC4C3CCC21C` (some centres not stated), in assay [1], the compound was classed as inactive. Further, the Potency result in the assay with CP185, in the assay with CP203, with CP211, in the assay on CP237, in the assay on CP250 and in the assay with CP252 was “inactive” each time. For the same compound, the Potency entry with CP262, in the assay with CP268, in the assay with CP269, in the assay with CP286, in the assay with CP291 and in the assay on CP297 was “inactive” in each case. The Potency result in the assay with CP305, in the assay with CP315, with CP329 and in the assay on TAB113 was “inactive” each time.

For `NC(Cc1ccc(Oc2cc(I)c(O)c(I)c2)c(I)c1)C(=O)O` (configuration not stated), the Potency result in the assay on CP185, in the assay on CP203, in the assay with CP211, in the assay on CP237, in the assay with CP250 and with CP252 was “inactive” in each case. Also, the Potency result in the assay on CP262, in the assay on CP268, in the assay with CP269, in the assay on CP286, with CP291 and in the assay with CP297 was “inactive” in each case. The Potency entry with CP305, in the assay with CP315, in the assay on CP329, with Dd2, with ICS and in the assay with PC15 was “inactive” in each case. Moreover, the Potency entry with TAB113 was “inactive”.

Source of the values: PubChem BioAssay (NCATS).
